ELG1 genotoxic: genotoxicity induction in ELG1-luciferase HEK293T cells. HEK293T ELG1-luciferase reporter, luminescence, 16 h. Potency, µM (highest dose often 46 µM), without a hit: at the highest dose activity change, positive = activation, most hits filed as activators. hit rate 1.3% among 330,000. AID 504466; note: % of control where 0% means no effect; nearly all actives have a fitted effect of over 60% in size
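After overnight (16 hr) compound treatment at 37 °C, ELG1-luciferase HEK293T cells were lysed with ONE-Glo; luminescence quantified 30 min later at room temperature.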
ELG1 repair inh: inhibitors of ELG1-dependent DNA repair in HEK293T cells; HEK293T ELG1-luciferase reporter, luminescence, 16 h; DNA damage induced by 5-fluorouridine; Potency, µM (highest dose often 46.1 µM), for the others: top-dose activity change, negative = inhibition, usual class: inhibitors; hit rate 2.3% among 330,000; note: % is set by controls: 0 for no effect and ±100 for the full control effect; nearly all actives have a fitted effect of over 55% in size
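Reporter activity after DNA damage by 5-fluorouridine is monitored. Compound-treated cells incubate 16 hr at 37 °C, then ONE-Glo is added for 30 min before luminescence reading.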
SMN2 splice enh: increases expression of the SMN2 splice variant | hit rate 2.8% among 210,000 | HEK293 SMN2-luciferase splicing reporter, luminescence, 30-36 h | Potency, µM (highest dose often 46.1 µM), without a hit: at the highest dose activity change, positive = activation, hits mostly activators | AID 1458; note: % of control where 0% means no effect; nearly all actives have a fitted effect of over 55% in size
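qHTS luciferase splicing reporter: luminescence rises when SMN2 exon 7 is included in transfected HEK293 cells. Compound exposure lasted 30-36 h at 37C, with 4.5 mM final sodium butyrate as control, followed by a ONE-Glo read.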
NPC1 prom act: activators of NPC1 promoter; Huh7 NPC1 promoter luciferase reporter, 24 h; Potency, µM (titrated, usually from 9.22 µM), without a hit: at the highest dose activation, actives largely listed as activators; hit rate 2.4% among 320,000; AID 485313; note: % of control where 0% means no effect; nearly all actives have a fitted effect of over 60% in size
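Quantitative HTS used a cell-based reporter: Huh7 cells stably bearing the NPC1 promoter upstream of luciferase were treated with compounds for 24 h, and promoter activation was read as luminescence.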
Rab9 promoter act: activates the Rab9 promoter. Huh7 Rab9 promoter-luciferase reporter, luminescence, 24 h. Potency, µM (top dose mostly 9.22 µM), inactives show top-dose activation, negative = inhibition, most hits filed as activators. hit rate 2.8% among 320,000. AID 485297; note: % of control where 0% means no effect; nearly all actives have a fitted effect of over 60% in size
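Luciferase signal after 10 min detection reagent at ambient indicates Rab9 promoter upregulation; stably transfected Huh7 cells were treated 24 h with compound in DMSO at 37 °C, 5% CO2.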
FLuc counter: counter-screen for miR-21 project: firefly luciferase inhibitors or activators; hit rate 6.9% among 360,000; AID 588342; Potency, µM (series often up to 57.5 µM), for the others: top-dose activity change, negative = inhibition, most hits filed as inhibitors; purified FLuc, Km substrates, luminescence inhibition; P08659;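 note: plate controls were vehicle for no effect and reference inhibitor for full effect; nearly all actives have a fitted effect of over 55% in size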
Target sequence (P08659 whole entry, looked up): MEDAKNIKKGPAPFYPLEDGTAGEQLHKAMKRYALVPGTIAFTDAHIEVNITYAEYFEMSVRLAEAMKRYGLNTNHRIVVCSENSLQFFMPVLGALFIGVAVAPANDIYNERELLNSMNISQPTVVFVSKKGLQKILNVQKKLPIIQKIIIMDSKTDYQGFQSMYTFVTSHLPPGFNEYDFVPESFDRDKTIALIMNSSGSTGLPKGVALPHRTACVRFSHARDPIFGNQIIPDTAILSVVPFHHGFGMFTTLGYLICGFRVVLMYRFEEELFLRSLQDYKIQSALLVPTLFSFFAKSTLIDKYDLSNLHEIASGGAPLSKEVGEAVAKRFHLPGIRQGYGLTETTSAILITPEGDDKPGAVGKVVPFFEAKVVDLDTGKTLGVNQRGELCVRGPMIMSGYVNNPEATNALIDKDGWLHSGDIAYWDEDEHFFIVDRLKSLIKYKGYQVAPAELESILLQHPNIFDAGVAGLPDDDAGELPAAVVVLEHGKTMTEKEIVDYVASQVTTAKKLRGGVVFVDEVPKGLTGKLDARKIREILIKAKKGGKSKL
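Purified P. pyralis luciferase (10nM final) with 10uM D-luciferin and 10uM ATP (Km levels) in 50mM Tris acetate pH 7.5, 10mM Mg acetate, 0.01% Tween-20, 0.05% BSA; qHTS 6-point titration, ~60 µM downward; luminescence read.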
Numbers without * were called inactive; ? = inconclusive; . = no result given; [ ] = dose if it differs, or a comment. This is a sample that favours compounds with a hit; in the whole collection about 9.2% have one here. Calls come from the whole dose curve; as a rule, active = well fitted curve in the direction sought with a large enough effect; inconclusive = small, poorly fitted or top-dose-only effect, or another doubt; inactive = no such curve, though single readings can be large; an effect the other way counts as inactive or inconclusive. Potency is the fitted concentration of half-maximal effect.

SMILES	ELG1 genotoxic	ELG1 repair inh	SMN2 splice enh	NPC1 prom act	Rab9 promoter act	FLuc counter
O=C(N[C@H]1C/C=C\C[C@@H](CC(=O)N(CCO)Cc2ccccc2)C(=O)N[C@H](Cc2c[nH]c3ccccc23)COC1=O)OCC1c2ccccc2-c2ccccc21	-5%	21µM*	.	.	.	.
CCOc1ccc2nc(NC(=S)N(C)C)sc2c1	0.37µM*	?	4µM*	0.71µM*	0.79µM*	1.3µM*
CC(=O)Nc1ccc(N2CCCCC2)cc1	7%	12%	-10%	13%	10%	-14%
O=C(N/N=C\c1cn(-c2ccccc2)nc1-c1ccccc1)c1ccc2c(c1)OCO2	0%	?	19%	5%	-1%	4.8µM*
O=c1c(-c2ccc(Cl)cc2)c[nH]n1-c1ccccc1	12%	?	.	?	0%[1.84 µM]	9.5µM*
NS(=O)(=O)c1ccc(N/C=C\C(=O)c2ccncc2)cc1	2%	?	.	9%	-2%	-12%
O=C(Nc1ccc(Br)cc1)C1CCCN(S(=O)(=O)c2ccc(Br)s2)C1 (stereo unspecified)	.	.	2%	.	.	-6%
CSc1ncccc1C(=O)OCC(=O)c1ccccc1	4%	-11%	2%	1%	0%	12µM*
CCSC1=C(C#N)C(c2ccc(C)s2)CC(=O)N1 (stereo unspecified)	0%	-3%	0%	3%	5%	27µM*
O=S(=O)(c1ccc2ccccc2c1)N1CCN(CCO)CC1	2%	7%	.	-1%	-3%	0%
CSCC[C@@H](C(=O)Nc1cccc(F)c1)N1Cc2ccccc2C1=O	.	.	1%	.	.	4%
O=C(Nc1ccc(N2CCCCC2)cc1)c1ccc(F)cc1F	?	?	.	0.32µM*	0.35µM*	1.3µM*
CC(=O)c1ccc(NC(=O)c2cc3c([nH]c2=O)CC(c2ccccc2)CC3=O)cc1 (stereo unspecified)	.	.	-3%	.	.	-7%
Cc1cc(=O)[nH]c(SCc2cn3ccccc3n2)n1	4%	?	18%	1%	-3%	-10%
CCOc1ccc2nc(NC(=O)c3cnc(C)cn3)sc2c1	0%	2%	-27%	24%	18%	6µM*
O=C(Nc1cccc(C(=O)O)c1)Nc1ccccc1Cl	-10%	?	13µM*	0.5µM*	0.1µM*	0.21µM*
COCCSc1nc(N)c(NC(=O)c2ccco2)c(=O)[nH]1	1%	-4%	.	-2%	4%	2%
COc1cccc(-n2c(SCC(=O)NCCC3=CCCCC3)nc3n[nH]c(C)c3c2=N)c1	-9%	16µM*	-14%	-6%	0%	-1%
COc1cc(/C=C(\C#N)c2nc3ccccc3[nH]2)cc(OC)c1O	4%	-30%	8%	1%	19%	12µM*
COc1ccc2c(c1)Cc1cc(N=[N+]([O-])c3ccc4c(c3)Cc3cc(OC)ccc3-4)ccc1-2	.	.	2%[9.22 µM]	.	.	.
COc1ccc(C)cc1NC(=O)c1cc2ccccc2o1	7%	?	17%	5%	-1%	15µM*
Cc1ccc2nc(/C(C#N)=C/c3ccc(-c4cccc([N+](=O)[O-])c4)o3)[nH]c2c1	1%	?	4%	7%	-1%	?
O=C(CSc1nnc(-c2ccccc2O)o1)N1CCCCC1	?	?	.	24%	26%	11µM*
CN(C)c1ccc(CNC(=O)C2CCN(c3nnc(-n4cccc4)s3)CC2)cc1	.	.	.	.	.	0%
O=C(NNC1=NCCCCC1)Nc1cccc(Cl)c1	11%	?	22µM*	?	1.1µM*	17µM*
SMILES	ELG1 genotoxic	ELG1 repair inh	SMN2 splice enh	NPC1 prom act	Rab9 promoter act	FLuc counter
Cc1ccc(/C=C2/C(=O)c3ccc(C(=O)O)cc3C2=O)o1	3%	10%	.	2%	-16%	2.7µM*
CCOc1ccc(-c2nnc(-c3ccco3)o2)cc1OCC	?	?	-15%	30%	?	?
Cc1ccc(CNC(=O)C2CCN(S(=O)(=O)N3CCC4(CC3)OCCO4)CC2)cc1	1%	-3%	-14%	0%	-4%	1%
O=C(Nc1ccc(OC(F)(F)F)cc1)c1ccc(-n2cncn2)nc1	-3%	?	-25%	-18%	-11%	-2%
CCOc1ccc(C(=O)NCCN(C)C)cc1	4%	17%	11%	-3%	2%	4%[2.3 µM]
O=C(NC1CCCCC1)c1ccc(Cn2cc(Br)cn2)o1	4%	10%	0%	7%	0%	-10%
CSc1ncccc1C(=O)OCC(=O)N(C)C	1%	6%	26%	-1%	-2%	-1%
O=C(Nc1nc2ccccc2s1)NC1CCCCC1	?	?	.	1.4µM*	0.63µM*	1.9µM*
CCCCC(=O)Nc1cccc(C(=O)N/N=C/c2ccc(OC)cc2OC)c1	0%	-19%	-18%	-1%	1%	17µM*
CCN(CC)CCNC(=O)C1CCN(C(=O)c2cnn(-c3ccccc3)c2-n2cccc2)CC1	.	.	2%	.	.	-2%
CC(C)(C)C(=O)NC(=S)NCCc1ccccc1	12%	?	14%	?	?	17µM*
